{"source": "PubChem BioAssay (NCI)", "experiment_in_all_cases": "NCI-60 one-dose screen, 48 h (100 = growth as untreated, 0 = no growth, -100 = all killed)", "conditions_in_all_cases": "10 µM unless noted", "key": {"[1]": {"tested_on": "SK-MEL-2 melanoma"}, "[2]": {"tested_on": "EKVX NSCLC"}, "[3]": {"tested_on": "SN12C renal"}, "[4]": {"tested_on": "UO-31 renal"}, "[5]": {"tested_on": "TK-10 renal"}, "[6]": {"tested_on": "ACHN renal"}, "[7]": {"tested_on": "CAKI-1 renal"}, "[8]": {"tested_on": "A498 renal"}, "[9]": {"tested_on": "CCRF-CEM leukemia"}, "[10]": {"tested_on": "MOLT-4 leukemia"}}, "note": "The panel holds about 83,000 compounds, 20% with a hit somewhere; the sample as a whole holds those more often.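 How to read the values: 0–100, growth inhibition (40 = 60% inhibited); 0, no net growth; -100 to 0, cell death (-40 = 40% of starting cells died; -100 = all dead).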 Values without a mark were called inactive. Calls of active or inactive are those of the source. Rule for the calls: active = growth percent below 10; inactive = the rest."}
{"smiles": "Nc1cccc(-c2nc3sccn3c2-c2ccnc(NCCCNS(=O)(=O)c3ccc(C(F)(F)F)cc3)n2)c1", "values": [{"measurement": "growth", "setting": "[1]", "value": "-21.7% (active)"}, {"measurement": "growth", "setting": "[2]", "value": 21.1, "unit": "%"}, {"measurement": "growth", "setting": "[3]", "value": 12.8, "unit": "%"}, {"measurement": "growth", "setting": "[4]", "value": "-8.25% (active)"}, {"measurement": "growth", "setting": "[5]", "value": 47.5, "unit": "%"}, {"measurement": "growth", "setting": "[6]", "value": "6.33% (active)"}, {"measurement": "growth", "setting": "[7]", "value": 18.3, "unit": "%"}, {"measurement": "growth", "setting": "[8]", "value": 11.2, "unit": "%"}, {"measurement": "growth", "setting": "[9]", "value": "6.17% (active)"}, {"measurement": "growth", "setting": "[10]", "value": "-29.6% (active)"}]}
{"smiles": "O=C(Nc1ccc(Oc2ccc(F)cc2)c(Cl)c1)c1cccnc1", "values": [{"measurement": "growth", "setting": "[1]", "value": 91.3, "unit": "%"}, {"measurement": "growth", "setting": "[2]", "value": 81.9, "unit": "%"}, {"measurement": "growth", "setting": "[3]", "value": 95.8, "unit": "%"}, {"measurement": "growth", "setting": "[4]", "value": 80.9, "unit": "%"}, {"measurement": "growth", "setting": "[5]", "value": 97.7, "unit": "%"}, {"measurement": "growth", "setting": "[6]", "value": 99.5, "unit": "%"}, {"measurement": "growth", "setting": "[7]", "value": 86.9, "unit": "%"}, {"measurement": "growth", "setting": "[8]", "value": 70.8, "unit": "%"}, {"measurement": "growth", "setting": "[9]", "value": 101, "unit": "%"}, {"measurement": "growth", "setting": "[10]", "value": 105, "unit": "%"}]}
{"smiles": "CCN(CC)CCCCNc1ccc(NCCCCN(CC)CC)c2c1C(=O)c1ccccc1C2=O", "values": [{"measurement": "growth", "setting": "[1]", "value": 105, "unit": "%"}, {"measurement": "growth", "setting": "[2]", "value": 100, "unit": "%"}, {"measurement": "growth", "setting": "[3]", "value": 84.1, "unit": "%"}, {"measurement": "growth", "setting": "[4]", "value": 62.3, "unit": "%"}, {"measurement": "growth", "setting": "[5]", "value": 57.8, "unit": "%"}, {"measurement": "growth", "setting": "[6]", "value": 88.4, "unit": "%"}, {"measurement": "growth", "setting": "[7]", "value": 81.5, "unit": "%"}, {"measurement": "growth", "setting": "[8]", "value": 110, "unit": "%"}, {"measurement": "growth", "setting": "[9]", "value": 78.6, "unit": "%"}, {"measurement": "growth", "setting": "[10]", "value": 62.9, "unit": "%"}]}
{"smiles": "COc1cnc2c(c1)C(=O)c1c-2n(CCCN2CCNCC2)c(=O)c2cc([N+](=O)[O-])ccc12", "values": [{"measurement": "growth", "setting": "[1]", "value": 77.8, "unit": "%"}, {"measurement": "growth", "setting": "[2]", "value": "-64.6% (active)"}, {"measurement": "growth", "setting": "[3]", "value": "-71.5% (active)"}, {"measurement": "growth", "setting": "[4]", "value": "-79.3% (active)"}, {"measurement": "growth", "setting": "[5]", "value": 32.4, "unit": "%"}, {"measurement": "growth", "setting": "[6]", "value": "-88.4% (active)"}, {"measurement": "growth", "setting": "[7]", "value": "-94.5% (active)"}, {"measurement": "growth", "setting": "[8]", "value": 16.9, "unit": "%"}, {"measurement": "growth", "setting": "[9]", "value": "-23% (active)"}, {"measurement": "growth", "setting": "[10]", "value": "-4.73% (active)"}]}
{"smiles": "CCCCNP1(NCCCC)=NP(NCCCC)(NCCCC)=NP(NCCCC)(NCCCC)=NP(NCCCC)(NCCCC)=N1", "values": [{"measurement": "growth", "setting": "[1]", "value": "-23.1% (active)"}, {"measurement": "growth", "setting": "[2]", "value": "-17.2% (active)"}, {"measurement": "growth", "setting": "[3]", "value": 20.1, "unit": "%"}, {"measurement": "growth", "setting": "[4]", "value": 37.6, "unit": "%"}, {"measurement": "growth", "setting": "[5]", "value": 13.6, "unit": "%"}, {"measurement": "growth", "setting": "[6]", "value": 33.9, "unit": "%"}, {"measurement": "growth", "setting": "[7]", "value": 64.4, "unit": "%"}, {"measurement": "growth", "setting": "[8]", "value": "4.56% (active)"}, {"measurement": "growth", "setting": "[9]", "value": "-16.8% (active)"}, {"measurement": "growth", "setting": "[10]", "value": "-38.5% (active)"}]}
{"smiles": "Oc1ccc(Nc2nccc(-c3ccc4ccccc4c3)n2)cc1", "values": [{"measurement": "growth", "setting": "[1]", "value": "9.62% (active)"}, {"measurement": "growth", "setting": "[2]", "value": 58.1, "unit": "%"}, {"measurement": "growth", "setting": "[3]", "value": 32.4, "unit": "%"}, {"measurement": "growth", "setting": "[4]", "value": 29, "unit": "%"}, {"measurement": "growth", "setting": "[5]", "value": 49.4, "unit": "%"}, {"measurement": "growth", "setting": "[6]", "value": 42.8, "unit": "%"}, {"measurement": "growth", "setting": "[7]", "value": 27.2, "unit": "%"}, {"measurement": "growth", "setting": "[8]", "value": 21.8, "unit": "%"}, {"measurement": "growth", "setting": "[9]", "value": "9.76% (active)"}, {"measurement": "growth", "setting": "[10]", "value": 14.8, "unit": "%"}]}
{"smiles": "CNc1nc(C)c(-c2nc(Nc3cccc(S(N)(=O)=O)c3)ncc2F)s1", "values": [{"measurement": "growth", "setting": "[1]", "value": "-50.9% (active)"}, {"measurement": "growth", "setting": "[2]", "value": "4.38% (active)"}, {"measurement": "growth", "setting": "[3]", "value": "-17.2% (active)"}, {"measurement": "growth", "setting": "[4]", "value": "1.38% (active)"}, {"measurement": "growth", "setting": "[5]", "value": "-2.07% (active)"}, {"measurement": "growth", "setting": "[6]", "value": "2.7% (active)"}, {"measurement": "growth", "setting": "[7]", "value": 14.8, "unit": "%"}, {"measurement": "growth", "setting": "[8]", "value": "-38.8% (active)"}, {"measurement": "growth", "setting": "[9]", "value": "-2.73% (active)"}, {"measurement": "growth", "setting": "[10]", "value": "-26.9% (active)"}]}
{"smiles": "Cc1ccc(SCN2CCN(c3cccc(Cl)c3)CC2)cc1", "values": [{"measurement": "growth", "setting": "[1]", "value": 102, "unit": "%"}, {"measurement": "growth", "setting": "[2]", "value": 90.2, "unit": "%"}, {"measurement": "growth", "setting": "[3]", "value": 75.6, "unit": "%"}, {"measurement": "growth", "setting": "[4]", "value": 86.6, "unit": "%"}, {"measurement": "growth", "setting": "[5]", "value": 97.7, "unit": "%"}, {"measurement": "growth", "setting": "[6]", "value": 104, "unit": "%"}, {"measurement": "growth", "setting": "[7]", "value": 70.7, "unit": "%"}, {"measurement": "growth", "setting": "[8]", "value": 85.5, "unit": "%"}, {"measurement": "growth", "setting": "[9]", "value": 38.7, "unit": "%"}, {"measurement": "growth", "setting": "[10]", "value": 83.4, "unit": "%"}]}
{"smiles": "COc1ccc(-n2cc(-c3ccccc3)c3c(SCC(=O)N/N=C/c4ccc([N+](=O)[O-])cc4)ncnc32)cc1", "values": [{"measurement": "growth", "setting": "[1]", "value": 98.1, "unit": "%"}, {"measurement": "growth", "setting": "[2]", "value": 97, "unit": "%"}, {"measurement": "growth", "setting": "[3]", "value": 102, "unit": "%"}, {"measurement": "growth", "setting": "[4]", "value": 79.4, "unit": "%"}, {"measurement": "growth", "setting": "[5]", "value": 108, "unit": "%"}, {"measurement": "growth", "setting": "[6]", "value": 105, "unit": "%"}, {"measurement": "growth", "setting": "[7]", "value": 89.7, "unit": "%"}, {"measurement": "growth", "setting": "[8]", "value": 108, "unit": "%"}, {"measurement": "growth", "setting": "[9]", "value": 104, "unit": "%"}, {"measurement": "growth", "setting": "[10]", "value": 108, "unit": "%"}]}
{"smiles": "CNCCCn1c2c(c3ccc([N+](=O)[O-])cc3c1=O)C(=O)c1cc(OC)cnc1-2", "values": [{"measurement": "growth", "setting": "[1]", "value": "-43.9% (active)"}, {"measurement": "growth", "setting": "[2]", "value": "4.21% (active)"}, {"measurement": "growth", "setting": "[3]", "value": "-29.7% (active)"}, {"measurement": "growth", "setting": "[4]", "value": "-78.4% (active)"}, {"measurement": "growth", "setting": "[5]", "value": "-23.9% (active)"}, {"measurement": "growth", "setting": "[6]", "value": "-65.2% (active)"}, {"measurement": "growth", "setting": "[7]", "value": "-83.4% (active)"}, {"measurement": "growth", "setting": "[8]", "value": "-97% (active)"}, {"measurement": "growth", "setting": "[9]", "value": "-31.9% (active)"}, {"measurement": "growth", "setting": "[10]", "value": "-10.9% (active)"}]}
